Here are results for nine compounds from PubChem BioAssay (NCATS).

Where “and” joins values, the source holds several entries; their conditions need not be identical. Equal entries are not always repeated. Inconclusive results are not listed. Calls of active or inactive are those of the source. Unless noted, calls come from the whole dose curve; as a rule, active = well fitted curve in the direction sought with a large enough effect; inconclusive = small, poorly fitted or top-dose-only effect, or another doubt; inactive = no such curve, though single readings can be large; an effect the other way counts as inactive or inconclusive.

In experiment [1] the target is Thyrotropin receptor (Homo sapiens) (UniProt P16473). Briefly: qHTS Assay for Antagonists of the Thyroid Stimulating Hormone Receptor (AID 488980). Note: series mostly up to about 58 µM; 0% is about no effect. The procedure, abridged: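 TSHR-transfected HEK293 cells (2000/well) in HEPES-buffered HBSS with 70 uM RO 20-1724 were stimulated with 4 nM TSH (EC80, final) in the presence of compound. cAMP was measured by HTRF competition after lysis and 30 min at RT.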
Background: In qHTS, concentration-response curves come from the screen itself.

Experiment [2] has as its target D(1A) dopamine receptor (Homo sapiens) (UniProt P21728). Briefly: HTS Assay for Allosteric Agonists of the Human D1 Dopamine Receptor: Primary Screen for Agonists (AID 488981). Note: 0% is about no effect. In a few lines:
(§1)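 Calcium flux in an inducible, force-coupled HEK293 Trex D1 line (overnight at 30 C): agonist mode is the 180 s kinetic read after compound; potentiator mode is the following 180 s read after dopamine at EC20.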

Experiment [3] has the same target. Briefly: HTS Assay for Allosteric Agonists of the Human D1 Dopamine Receptor: Primary Screen for Potentiators (AID 488982). Note: 0% is about no effect. In a few lines: as §1
For experiment [4], the target named is ATP-dependent 6-phosphofructokinase (Trypanosoma brucei brucei) (UniProt O15648). Briefly: qHTS Assay to Find Inhibitors of T. brucei phosphofructokinase: hit validation (AID 492961).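 Note: luminescence reports ADP formed as PFK phosphorylates fructose-6-phosphate with ATP; series mostly up to about 51 µM; % is set by controls: 0 for no effect and ±100 for the full control effect.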 In a few lines:
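ADP-Glo luminescence read-out of ADP formed by 1.25 nM PFK from 0.1 mM ATP and 0.5 mM F6P (TEA pH 8.0, 45 min, RT). Compounds titrated; activity normalized to no-enzyme and full-enzyme controls.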

Experiment [5] in a line: Validation screen for small molecules that induce genotoxicity in human embryonic kidney (HEK293T) cells expressing luciferase-tagged ELG1 (AID 493106). Note: 0% is about no effect. In a few lines:
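Cells were dispensed at 2,000 per well, then 23 nL compound or DMSO was pinned in. After 16 hr at 37 °C and 5% CO2, ONE-Glo reagent was added. Luciferase activity was measured following 30 min at room temperature.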

Experiment [6] concerns the target ATPase family AAA domain-containing protein 5 (Homo sapiens) (UniProt Q96QE3). Briefly: Validation screen for small molecules that inhibit ELG1-dependent DNA repair in human embryonic kidney (HEK293T) cells expressing luciferase-tagged ELG1 (AID 493107). Note: nearly all actives have a fitted effect of over 70% in size. Note: potency is the fitted concentration of half-maximal effect. The procedure, abridged:
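Cells are dispensed in 1536-well format, then 5-fluorouridine and compound are pinned in. After a 16 hr incubation at 37 °C and 5% CO2, ONE-Glo is added and luciferase measured on a CCD imager.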

For experiment [7], the target named is Thyrotropin-releasing hormone receptor (Homo sapiens) (UniProt P34981). Briefly: qHTS for Small Molecule Agonists and Allosteric Enhancers of Human TRH Receptor: Validation Screen for Agonists (AID 493127;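 active = calcium activation more than 3 SD above the typical response in the agonist read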;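 note: intracellular calcium rise by fluo-8 fluorescence before TRH EC20 addition; 0% is about no effect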). Conditions: TRH receptor agonist cell assay; at 2 µM; stronger effect = higher value. In a few lines:
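Compounds are added by online pintool to dye-loaded TRHR cells while fluorescence is recorded every second. A rise in calcium signal during the agonist read marks activation; a later 10 nM TRH addition (EC20) serves the separate enhancer mode.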

Experiment [8] can be described thus: Nrf2 qHTS screen for inhibitors: Validation (AID 493153; active = well fitted inhibition curve with a large enough effect in the main read-out, with a control signal flat, not every such curve was filed as active; note: potency is the fitted concentration of half-maximal effect). The note with it: Potency: luciferase luminescence; viability change: measured here: cytotoxicity max response. The procedure, abridged:
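A549 ARE_Fluc, 5% FBS OPTI-MEM; cpd titration, 18-24 h, 37°C/5% CO2. Read 1: CellTiter-Fluor (Ex 405/Em 525), cytotox. Read 2: luciferase lum, Nrf2 activity.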

For experiment [9], the target named is Galactokinase (Homo sapiens) (UniProt P51570). Briefly: qHTS Validation Assay for Inhibitors of Human Galactokinase (GALK) (AID 493189). Note: 0% is about no effect. The procedure, abridged: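 GALK (5 nM) with 35 uM ATP and 100 uM galactose in HEPES pH 8.0 with MgCl2, NaCl, DTT and BSA. Reaction ran 1 h at room temperature. Residual ATP read by Kinase-Glo Plus luminescence.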
Experiment [10] in a line: Validation screen for small molecules that induce DNA re-replication in SW480 colon adenocarcinoma cells (AID 504364). Note: 0% is about no effect. In a few lines:
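Image-based qHTS: compounds were incubated with SW480 cells for 48 hr, nuclei stained with Hoechst, and per-nucleus fluorescence intensity scanned to flag cells with excess DNA content.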

For experiment [11], the target named is Peptidyl-prolyl cis-trans isomerase NIMA-interacting 1 (Homo sapiens) (UniProt Q13526). Briefly: qHTS Validation Assay to Find Inhibitors of Pin1 (AID 504536; active = well fitted inhibition curve with a large enough effect in the polarisation, with a control signal flat, not every such curve was filed as active; the % refers to the polarisation;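 note: 0% = full Pin1 enzyme wells and -100% = no-enzyme wells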). The procedure, abridged: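 Fluorescence polarization competition: compounds (titration) displace HiFluor-488-labeled Pin1-1b peptide from Pin1 (0.3 uM final) in pH 7.5 HEPES buffer with DTT, 10 min at room temperature; %Activity normalized to no-enzyme wells, curves fitted.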

The target in experiment [12] is Phosphoglycerate kinase, glycosomal (Trypanosoma brucei brucei) (UniProt P07378). Briefly: qHTS Validation Assay to Find Inhibitors of Phosphoglycerate Kinase (AID 504547).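 Note: control wells lack PGK and mark full inhibition.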 In a few lines: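 Luminescence end-point (Kinase-Glo Plus, 10 min) after a 60 min room-temperature coupled reaction. GAPDH at 100nM final supplies 1,3-BPG to PGK. Buffer: 100mM TEA pH 7.6, 5mM MgCl2, 0.01% Tween-20. Wells lacking PGK served as controls.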

Experiment [13] can be described thus: Inducers of the Endoplasmic Reticulum Stress Response (ERSR) in human glioma: Validation (AID 504836). Note: 0% is about no effect. The procedure, abridged:
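ERSR induction read as luciferase luminescence (Bright-Glo, 10 min at room temperature) in stably transfected human U87-MG glioma cells exposed to compounds for 16 h, using GRP78 as sensor.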

Experiment [14] concerns the target Ubiquitin carboxyl-terminal hydrolase 1 (Homo sapiens) (UniProt O94782). Briefly: Inhibitors of USP1/UAF1: Pilot qHTS (AID 504865).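 Note: rhodamine fluorescence freed from ubiquitin-rhodamine substrate followed over time; top concentration of the series differs between compounds; % is set by controls: 0 for no effect and ±100 for the full control effect; nearly all actives have a fitted effect of over 35% in size.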 In a few lines: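 USP1/UAF1 complex at 1 nM preincubated 15 min at room temperature with compound, then Ub-Rho substrate added at 150 nM final. Fluorescence (480/540 nm) read kinetically in 50 mM HEPES pH 7.8, 0.5 mM EDTA, 1 mM TCEP, 0.1 mg/ml BSA, 0.01% Tween-20.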

The target in experiment [15] is D(1A) dopamine receptor (Homo sapiens) (UniProt P21728). Briefly: HTS Assay for Allosteric Agonists of the Human D1 Dopamine Receptor: Primary Screen for Antagonists (AID 488983).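 Note: calcium flux response to an EC80 dopamine challenge measured with no-wash dye; nearly all actives have a fitted effect of over 65% in size.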 Note: potency is the fitted concentration of half-maximal effect. In a few lines: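 Kinetic fluorescence at 1 cycle/sec tracked intracellular calcium in force-coupled, tetracycline-inducible HEK293 T-REx D1 cells. Loss of response to an EC80 dopamine dose, given 180 s after compound, marked antagonists.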

Experiment [16] addresses DNA dC->dU-editing enzyme APOBEC-3G (Homo sapiens) (UniProt Q9HC16). Briefly: qHTS for inhibitors of Vif-A3G interactions: Validation (AID 588379). Note: 0% is about no effect. The procedure, abridged: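 Yellow fluorescence (Ex 488, Em 500-530) of Vif-coexpressing HeLa A3G-eYFP cells, scanned by Acumen cytometer, reports blocked A3G degradation. Cells plated at 700/well overnight at 37 deg C before compound addition, then a further overnight compound incubation at 37 deg C.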

Experiment [17] addresses Estrogen receptor (Homo sapiens) (UniProt P03372). Briefly: qHTS assay for small molecule agonists of estrogen receptor alpha signaling (AID 588514; calls by dose curve;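 note: 0% = vehicle only and 100% = reference agonist; nearly all actives have a fitted effect of over 70% in size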). In a few lines: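 Efficacy is expressed against 20 nM 17-beta-estradiol (100%) and DMSO basal (0%); EC50 from Hill equation. Assay: beta-lactamase reporter in ER-alpha-UAS-bla HEK 293 cells, 18 h compound incubation, CCF4 detection.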

DNA dC->dU-editing enzyme APOBEC-3G (Homo sapiens), sequence (Q9HC16 whole entry, looked up): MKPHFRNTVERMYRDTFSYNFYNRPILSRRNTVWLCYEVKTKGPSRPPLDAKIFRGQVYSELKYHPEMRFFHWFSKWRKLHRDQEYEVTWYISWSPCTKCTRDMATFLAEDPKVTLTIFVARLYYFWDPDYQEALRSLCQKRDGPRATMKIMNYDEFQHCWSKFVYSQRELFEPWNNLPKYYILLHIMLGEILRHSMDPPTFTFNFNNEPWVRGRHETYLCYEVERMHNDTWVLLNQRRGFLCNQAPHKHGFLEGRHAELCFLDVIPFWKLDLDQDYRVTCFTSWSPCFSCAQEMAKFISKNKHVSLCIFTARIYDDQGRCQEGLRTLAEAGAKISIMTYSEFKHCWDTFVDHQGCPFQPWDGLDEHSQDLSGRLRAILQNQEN
Phosphoglycerate kinase, glycosomal (Trypanosoma brucei brucei), sequence (P07378 whole entry, looked up): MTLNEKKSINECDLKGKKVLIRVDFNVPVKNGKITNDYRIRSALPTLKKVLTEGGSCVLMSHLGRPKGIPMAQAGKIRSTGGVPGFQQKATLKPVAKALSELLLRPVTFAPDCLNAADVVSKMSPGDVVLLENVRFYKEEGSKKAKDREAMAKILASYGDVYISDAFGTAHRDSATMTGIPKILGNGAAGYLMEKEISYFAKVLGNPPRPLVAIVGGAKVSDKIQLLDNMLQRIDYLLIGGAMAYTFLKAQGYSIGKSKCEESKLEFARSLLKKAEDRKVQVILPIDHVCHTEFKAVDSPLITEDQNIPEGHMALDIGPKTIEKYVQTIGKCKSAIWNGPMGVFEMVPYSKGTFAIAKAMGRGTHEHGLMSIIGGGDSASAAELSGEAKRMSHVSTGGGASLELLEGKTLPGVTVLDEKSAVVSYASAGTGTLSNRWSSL
D(1A) dopamine receptor (Homo sapiens), sequence (P21728 whole entry, looked up): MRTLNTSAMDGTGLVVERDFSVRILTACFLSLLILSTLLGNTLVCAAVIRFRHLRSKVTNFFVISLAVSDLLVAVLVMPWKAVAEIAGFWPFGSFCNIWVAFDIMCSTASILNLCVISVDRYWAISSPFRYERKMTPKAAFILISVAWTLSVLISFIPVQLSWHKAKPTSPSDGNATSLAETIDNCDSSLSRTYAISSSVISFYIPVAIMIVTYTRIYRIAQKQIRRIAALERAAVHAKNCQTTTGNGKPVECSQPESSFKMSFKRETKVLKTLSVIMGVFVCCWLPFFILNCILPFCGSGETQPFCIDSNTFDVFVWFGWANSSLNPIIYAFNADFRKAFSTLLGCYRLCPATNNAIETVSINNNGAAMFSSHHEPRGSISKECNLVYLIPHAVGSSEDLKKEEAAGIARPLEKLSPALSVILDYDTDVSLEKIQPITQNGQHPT
Thyrotropin-releasing hormone receptor (Homo sapiens), sequence (P34981 whole entry, looked up): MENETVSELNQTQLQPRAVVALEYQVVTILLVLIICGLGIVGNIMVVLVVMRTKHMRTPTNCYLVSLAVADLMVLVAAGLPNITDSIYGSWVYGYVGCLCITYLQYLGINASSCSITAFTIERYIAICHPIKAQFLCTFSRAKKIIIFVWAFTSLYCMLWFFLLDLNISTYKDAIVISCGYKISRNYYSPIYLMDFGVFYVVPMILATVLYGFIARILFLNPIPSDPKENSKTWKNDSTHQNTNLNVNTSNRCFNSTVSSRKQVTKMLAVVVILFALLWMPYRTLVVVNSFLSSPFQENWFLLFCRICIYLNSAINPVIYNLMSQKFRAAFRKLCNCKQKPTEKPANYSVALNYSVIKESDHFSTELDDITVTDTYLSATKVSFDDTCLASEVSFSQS
Thyrotropin receptor (Homo sapiens), sequence (P16473 whole entry, looked up): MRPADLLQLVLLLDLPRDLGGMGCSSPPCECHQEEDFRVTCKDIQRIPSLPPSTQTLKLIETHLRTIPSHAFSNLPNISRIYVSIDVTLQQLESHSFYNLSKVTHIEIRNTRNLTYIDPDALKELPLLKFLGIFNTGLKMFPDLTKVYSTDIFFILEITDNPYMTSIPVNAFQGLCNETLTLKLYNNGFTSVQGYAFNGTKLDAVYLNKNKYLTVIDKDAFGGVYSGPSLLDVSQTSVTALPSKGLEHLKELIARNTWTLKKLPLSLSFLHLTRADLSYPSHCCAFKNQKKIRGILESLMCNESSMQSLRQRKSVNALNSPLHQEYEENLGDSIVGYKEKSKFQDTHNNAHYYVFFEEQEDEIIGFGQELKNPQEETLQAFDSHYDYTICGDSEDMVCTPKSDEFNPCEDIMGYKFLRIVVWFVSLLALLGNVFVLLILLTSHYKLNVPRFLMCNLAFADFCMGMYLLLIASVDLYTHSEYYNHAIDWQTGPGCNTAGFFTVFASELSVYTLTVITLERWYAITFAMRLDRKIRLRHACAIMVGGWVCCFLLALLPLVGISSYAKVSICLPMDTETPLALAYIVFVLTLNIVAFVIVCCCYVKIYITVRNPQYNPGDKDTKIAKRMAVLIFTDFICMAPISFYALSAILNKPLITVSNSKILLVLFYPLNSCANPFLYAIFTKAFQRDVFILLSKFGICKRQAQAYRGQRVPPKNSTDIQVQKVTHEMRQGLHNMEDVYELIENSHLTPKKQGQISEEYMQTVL
Galactokinase (Homo sapiens), sequence (P51570 whole entry, looked up): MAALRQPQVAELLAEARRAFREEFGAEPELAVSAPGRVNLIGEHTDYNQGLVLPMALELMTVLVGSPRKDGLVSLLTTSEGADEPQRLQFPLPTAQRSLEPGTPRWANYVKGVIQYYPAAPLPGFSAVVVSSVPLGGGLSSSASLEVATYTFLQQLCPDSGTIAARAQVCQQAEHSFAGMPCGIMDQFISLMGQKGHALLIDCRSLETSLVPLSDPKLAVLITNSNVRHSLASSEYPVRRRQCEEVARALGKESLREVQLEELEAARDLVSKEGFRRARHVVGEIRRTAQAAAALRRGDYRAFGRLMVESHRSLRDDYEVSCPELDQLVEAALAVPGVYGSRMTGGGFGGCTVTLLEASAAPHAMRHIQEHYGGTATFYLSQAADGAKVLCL
ATPase family AAA domain-containing protein 5 (Homo sapiens), sequence (Q96QE3 whole entry, looked up, the tested form may be a part): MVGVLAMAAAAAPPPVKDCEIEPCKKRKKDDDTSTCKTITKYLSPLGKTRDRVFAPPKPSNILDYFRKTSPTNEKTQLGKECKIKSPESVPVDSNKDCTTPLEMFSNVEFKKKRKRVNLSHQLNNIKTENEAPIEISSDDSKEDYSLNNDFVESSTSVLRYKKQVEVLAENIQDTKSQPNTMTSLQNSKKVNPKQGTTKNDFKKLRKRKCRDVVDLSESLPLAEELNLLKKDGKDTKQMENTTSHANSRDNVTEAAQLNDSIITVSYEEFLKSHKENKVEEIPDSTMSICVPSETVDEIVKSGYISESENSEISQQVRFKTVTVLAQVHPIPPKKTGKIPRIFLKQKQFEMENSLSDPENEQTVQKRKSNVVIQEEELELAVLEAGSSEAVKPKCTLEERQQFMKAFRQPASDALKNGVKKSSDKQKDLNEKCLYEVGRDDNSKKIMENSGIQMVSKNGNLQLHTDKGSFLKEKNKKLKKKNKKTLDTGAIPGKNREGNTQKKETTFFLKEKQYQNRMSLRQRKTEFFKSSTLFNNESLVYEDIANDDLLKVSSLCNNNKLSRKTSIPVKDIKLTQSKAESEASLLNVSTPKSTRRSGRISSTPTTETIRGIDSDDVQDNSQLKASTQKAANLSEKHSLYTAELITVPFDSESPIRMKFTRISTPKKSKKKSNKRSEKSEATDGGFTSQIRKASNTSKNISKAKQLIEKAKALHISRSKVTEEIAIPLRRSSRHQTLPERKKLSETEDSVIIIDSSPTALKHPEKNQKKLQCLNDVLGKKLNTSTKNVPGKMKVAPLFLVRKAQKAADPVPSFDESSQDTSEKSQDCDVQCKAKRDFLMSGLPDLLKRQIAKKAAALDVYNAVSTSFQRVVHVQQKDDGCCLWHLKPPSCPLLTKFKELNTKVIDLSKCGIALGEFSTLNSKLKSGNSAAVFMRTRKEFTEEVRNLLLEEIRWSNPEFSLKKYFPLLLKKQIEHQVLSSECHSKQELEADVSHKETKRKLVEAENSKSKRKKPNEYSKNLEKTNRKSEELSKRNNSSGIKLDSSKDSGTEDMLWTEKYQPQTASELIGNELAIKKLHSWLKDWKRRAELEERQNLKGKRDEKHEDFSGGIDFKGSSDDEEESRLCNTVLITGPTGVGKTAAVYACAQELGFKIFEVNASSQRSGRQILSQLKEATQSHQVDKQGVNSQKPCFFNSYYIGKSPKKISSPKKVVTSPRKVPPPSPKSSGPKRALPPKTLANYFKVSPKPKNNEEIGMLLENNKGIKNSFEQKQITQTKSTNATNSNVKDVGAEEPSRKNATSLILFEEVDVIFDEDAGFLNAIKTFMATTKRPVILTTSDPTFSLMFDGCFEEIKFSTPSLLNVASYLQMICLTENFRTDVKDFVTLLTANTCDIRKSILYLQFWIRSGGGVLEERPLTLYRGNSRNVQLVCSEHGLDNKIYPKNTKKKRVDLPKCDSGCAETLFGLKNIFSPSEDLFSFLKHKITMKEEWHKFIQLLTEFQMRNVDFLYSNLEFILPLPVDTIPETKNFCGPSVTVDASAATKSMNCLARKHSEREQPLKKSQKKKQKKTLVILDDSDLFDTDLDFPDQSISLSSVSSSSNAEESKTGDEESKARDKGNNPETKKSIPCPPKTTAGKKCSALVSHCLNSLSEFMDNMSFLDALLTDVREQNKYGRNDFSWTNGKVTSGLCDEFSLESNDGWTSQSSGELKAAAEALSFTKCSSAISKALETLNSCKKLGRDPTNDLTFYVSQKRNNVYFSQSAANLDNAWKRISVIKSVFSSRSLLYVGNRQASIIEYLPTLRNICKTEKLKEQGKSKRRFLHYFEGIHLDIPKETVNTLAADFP
Peptidyl-prolyl cis-trans isomerase NIMA-interacting 1 (Homo sapiens), sequence (Q13526 whole entry, looked up): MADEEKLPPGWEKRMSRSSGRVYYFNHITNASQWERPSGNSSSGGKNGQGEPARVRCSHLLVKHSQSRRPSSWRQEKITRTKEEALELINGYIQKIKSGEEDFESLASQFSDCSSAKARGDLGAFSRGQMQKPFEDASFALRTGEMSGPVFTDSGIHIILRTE

For the compound `COc1ccccc1N1CCNCC1`, the result in experiment [1], in experiment [4], in experiment [9] and in experiment [13] was inactive. Besides, the Potency entry in experiment [2], in experiment [3], in experiment [5], in experiment [6], in experiment [8] and in [10] was “inactive” in each case. The Potency entry in experiment [11], in experiment [12] and in [14] was “inactive” throughout. For the same compound, the activation in experiment [7] is -7.69% (inactive). Further, the viability change in [8] came out at 10.4%.

For `CC[C@@H](CO)NC(=O)[C@@H]1C=C2c3cccc4[nH]cc(c34)C[C@H]2N(C)C1`, the Potency entry in experiment [2], in experiment [3], in experiment [5], in [6], in experiment [8] and in [12] was “inactive” each time. Besides, the Potency entry in experiment [14] was “inactive”. Also, in [15], the Potency is 0.447 µM (active). Also, in experiment [8], the viability change is -12.7%.

`CC(C)=CCOc1c2occc2cc2ccc(=O)oc12`: the Potency result in experiment [2], in experiment [3], in [15], in experiment [5], in experiment [6] and in experiment [8] was “inactive” throughout. The Potency result in [11], in experiment [12] and in [14] was “inactive” throughout. Moreover, the viability change in experiment [8] turned out to be 0.848%. For the same compound, the result in experiment [13] was inactive.

As for `CN1C[C@H](CNC(=O)OCc2ccccc2)C[C@@H]2c3cccc4c3c(cn4C)C[C@H]21`, the compound was classed as inactive in [1], in [9], in [13] and in experiment [16]. In addition, the Potency result in experiment [2], in experiment [3], in [5], in experiment [12] and in experiment [14] was “inactive” throughout. Besides, the Potency in experiment [15] was 0.447 µM (active). In addition, in experiment [7], the activation is 7.38% (inactive).

In the case of `O=c1[nH]c2ccccc2n1C1CCN(CCCC(c2ccc(F)cc2)c2ccc(F)cc2)CC1`, the outcome in [1], in experiment [9], in experiment [13] and in [16] was inactive. In addition, the Potency result in experiment [2], in experiment [3], in experiment [5], in experiment [10], in experiment [11] and in experiment [12] was “inactive” each time. Moreover, the Potency result in experiment [17] was “inactive”. For the same compound, in experiment [6], the Potency is 11.6 µM (active).

With `CCCN1CCC[C@@H]2Cc3[nH]ncc3C[C@H]21`, the Potency entry in experiment [2], in experiment [3], in experiment [15], in experiment [5], in [6] and in experiment [8] was “inactive” each time. For the same compound, the Potency entry in [11], in experiment [12] and in [14] was “inactive” each time. For the same compound, in experiment [8], the viability change was 1.53% and 0.366%. The compound was classed as inactive in experiment [16].

Consider `NN=C(N)N`, for which the Potency entry in experiment [2], in experiment [3], in experiment [15], in experiment [5], in experiment [6] and in [8] was “inactive” throughout. For the same compound, the Potency entry in [10], in [11], in [12] and in [14] was “inactive” each time. In addition, the result in experiment [4], in [9], in [13] and in experiment [16] was inactive. In addition, the viability change in [8] was 4.74% and 3.63%.

Take `NCC(CC(=O)O)c1ccc(Cl)cc1` (stereo not given): the result in [1], in experiment [9] and in experiment [13] was inactive. Further, the Potency entry in experiment [2], in experiment [15], in experiment [5], in experiment [10], in experiment [11] and in experiment [12] was “inactive” in each case. Further, in experiment [14], the Potency result was “inactive”. In addition, the activation in [7] is 0.125% (inactive). The Potency in experiment [8] is 9.2 µM (active). For the same compound, the viability change in experiment [8] is 12.6%.

For `c1ccc2c(c1)OCC(C1=NCCN1)O2` (stereo not given), the outcome in experiment [1], in [9] and in experiment [13] was inactive. Also, the Potency result in experiment [2], in experiment [3], in experiment [15], in [5], in experiment [10] and in experiment [11] was “inactive” throughout. Further, the Potency result in experiment [12] and in experiment [14] was “inactive” in each case. Moreover, the Potency in [6] is 14.6 µM (active). In addition, the activation in [7] is 1.38% (inactive).
